# Source: PubChem BioAssay AID485298 (National Center for Advancing Translational Sciences (NCATS), 2010)
# Where “and” joins values, the source holds several entries; their conditions need not be identical. Equal values may be shown once. In all, about 320,000 compounds went through this assay and about 740 (0.23%) were called active. Roughly 2% stayed inconclusive and do not appear here. Calls follow the shape of the dose curve; as a rule, active = well fitted activation curve with a large enough effect; inconclusive = small, poorly fitted or top-dose-only effect; inactive = no such curve, though single readings can be large or run the other way. What follows is part of a selection rich in actives, with near analogues and random picks from the rest. Where a call stands in place of a potency, no number is given. Some compounds were tested as several samples or in several runs, with calls that do not always agree.
# Assay: qHTS Assay for Small Molecule Inhibitors of Mitochondrial Division or Activators of Mitochondrial Fusion; also: nearly all actives have a fitted effect of over 45% in size
# Settings: S. cerevisiae fusion-defective mutant growth rescue, CellTiterGlo 48 h; series mostly up to 46.1 µM
# Procedure, shortened: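 Yeast fusion mutant, YPEG (non-fermentable carbon), compound, 48 h at 37C non-permissive; CellTiterGlo added, 10 min RT, luminescence read. Rescued growth = division inhibition.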
# Potency is read from the fitted curve at half-maximal effect.
row,SMILES,Potency
1,C[C@H](NC(=O)c1ccccc1)C(=O)OCC(=O)c1c[nH]c2ccccc12,inactive
2,Cn1cccc1C1(C(F)(F)F)NCCNC1=O (stereo unspecified),inactive
3,O=C1CCCC2=C1C(c1cccs1)CC(=O)N2c1ccc(F)cc1 (stereo unspecified),inactive
4,CCOC(=O)N1CCN(C(=O)COC(=O)c2cccc(S(C)(=O)=O)c2)CC1,inactive
5,CCN1C(=O)[C@@H]2[C@@H](c3ccc(-c4cccc(Cl)c4)cc3)N3CCC[C@@]3(C(=O)OC)[C@@H]2C1=O,inactive
6,O=C(COC(=O)c1ccccc1NC(=O)c1ccco1)Nc1ccc2c(c1)OC(F)(F)O2,inactive
7,CCc1ccc[n+](-c2nc([O-])sc2C=O)c1,inactive
8,O=C(NCc1cccnc1)Nc1cccc(NC(=O)NCc2cccnc2)c1F,inactive
9,O=C(CN1C(=O)/C(=C\c2ccccc2F)SC1=S)Nc1nc2ccccc2s1,12.6 µM (active)
10,OCCn1c(-c2ccccc2)csc1=Nc1ccccc1,11.2 µM (active)
11,O=C(O)C(NS(=O)(=O)c1cccc2nsnc12)c1ccccc1 (stereo unspecified),inactive
12,COc1ccc(NS(=O)(=O)c2ccc(C)c(C(=O)N(C)Cc3ccc(OC)cc3OC)c2)cc1,inactive
13,CCC(C)C(NC(=O)C1CCC(=O)N1C(=O)OCc1ccccc1)C(=O)NC(C(=O)N1CCCC1C(N)=O)C(C)CC (stereo unspecified),inactive
14,COC(=O)CN1C(=O)[C@H]2[C@@H](C3CC3)N3C(=O)CN(Cc4ccc(-c5ccccc5)cc4)C(=O)[C@@]3(Cc3ccccc3)[C@H]2C1=O,inactive
15,COc1ccccc1N(C)S(=O)(=O)c1ccc(C(=O)NC2CCCCCC2)cc1,inactive
16,O=C(CCNC(=O)c1ccccc1)Nc1nc2ccccc2s1,inactive

row,SMILES,Potency
1,Cc1ccc(S(=O)(=O)N2CCCC(C(=O)N3CCN(C)CC3)C2)cc1 (stereo unspecified),inactive
2,Cc1cc(F)ccc1S(=O)(=O)Nc1ncnc2scc(-c3ccc(F)cc3)c12,inactive
3,COc1cc(OC)c(C(=O)Nc2ccccc2-c2ccccc2)cc1OC,15.8 µM (active)
4,CCOC(=O)C(=CNNc1ccsc1C(=O)OC)C(=O)OCC,inactive
5,COC(=O)c1c(NC(=O)CSc2nncs2)sc2c1CCCCC2,inactive
6,Fc1ccc(Cn2nnnc2C(c2cccs2)N2CCCCCC2)cc1 (stereo unspecified),inactive
7,CCOC(=O)c1ccc(-c2ccc(/C=C(\C#N)C(=O)Nc3ccc(C)cc3)o2)cc1,inactive
8,O=c1c(Cl)c(NCc2ccc(F)cc2Cl)cnn1C12CC3CC(CC(C3)C1)C2,inactive
9,O=C(CNC(=O)c1ccc(F)cc1)c1ccccc1,inactive
10,O=C(Cc1ccccc1)Nc1c(C(=O)N2CCCCCC2)cnn1-c1ccccc1,inactive
11,C[N+](C)(CCCCCC[N+](C)(C)CCCN1C(=O)c2cccc3cccc(c23)C1=O)CCCN1C(=O)c2cccc3cccc(c23)C1=O,inactive and 16.4 µM (active)
12,CC1CCCCC1NC(=O)CO/N=C/c1ccc(OC(F)F)cc1 (stereo unspecified),inactive
13,CCCCN(C(=O)C(CCSC)N1C(=O)c2ccccc2C1=O)c1c(N)n(CCC)c(=O)[nH]c1=O (stereo unspecified),inactive
14,O=C(CO/N=C/c1ccc(OC(F)F)cc1)NCc1ccc(F)cc1,6.31 µM (active)
15,COc1ccc([C@H]2CC(=O)C=C(c3ccc(C)cc3)C2)cc1,inactive
